Bioassay records deposited in PubChem by National Center for Advancing Translational Sciences (NCATS).
TDP1 cell CPT – DT40-hTDP1 cell growth loss with CPT. chicken DT40 Tdp1-/-;hTDP1 cells + 20 nM CPT, ATP luminescence, 48 h. Potency, µM (titrated, usually from 46.2 µM), usual class: inhibitors. actives 12% (n = 420,000). AID 686979; also: nearly all actives have a fitted effect of over 55% in size
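Chicken DT40 Tdp1-/- cells complemented with human TDP1, 400 cells/well, exposed to compounds plus 20 nM camptothecin for at least 48 h at 37 C; viability read as ATP content by CellTiter-Glo luminescence.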
DT40 TDP1 no CPT – qHTS for Inhibitors of human tyrosyl-DNA phosphodiesterase 1 (TDP1): qHTS in cells in absence of CPT; actives 15% (n = 420,000); Potency, µM (series often up to 46.2 µM), actives largely listed as inhibitors; AID 686978, 2013; DT40 Tdp1-/- hTDP1 cells, no CPT, ATP luminescence, 48 h; also: nearly all actives have a fitted effect of over 55% in size
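No-CPT arm: Tdp1-/-;hTDP1 DT40 cells (400/well) plus compounds, incubated ≥48 hr at 37 °C. Readout CellTiter-Glo luminescence.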
HT1080 IDH1KD tx – HT-1080 IDH1 knockdown cell toxicity (counter line); actives 2% (n = 360,000); Potency, µM (highest dose often 46.1 µM), usual class: cytotoxic; HT-1080 IDH1 knockdown viability, ATP luminescence, 48 h
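Viability of IDH1-knockdown HT-1080 fibrosarcoma cells was assessed by CellTiter-Glo after 48 h at 37 °C with titrated compound; concentration-effect curves were classified by fit quality and response size.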
KB-V1 cytotox – KB-V1 MDR subline cytotoxicity; KB-V1 MDR cells viability, CellTiter-Glo, 72 h; Potency, µM (series often up to 46.1 µM), hits mostly cytotoxic; actives 3.4% (n = 400,000); also: nearly all actives have a fitted effect of over 60% in size
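Cytotoxicity toward P-gp-expressing KB-V1 cells was determined as loss of CellTiter-Glo luminescence after 72 h at 37 degrees C. Compounds were tested in quantitative HTS format across a concentration range, with curves fitted to normalized data.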
KB-3-1 cytotox – KB-3-1 parental cell cytotoxicity | actives 1.4% (n = 400,000) | Potency, µM (doses to about 46.1 µM), most hits filed as cytotoxic | KB-3-1 viability, CellTiter-Glo ATP luminescence, 72 h; also: nearly all actives have a fitted effect of over 60% in size
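Here the drug-naive KB-3-1 line serves as comparator for MDR sub-line selectivity; cells received compound titrations, 72 h at 37 °C, then CellTiter-Glo readout.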
HT1080-NT tox – kills 2HG-producing HT-1080-NT fibrosarcoma cells. HT-1080-NT fibrosarcoma viability, CellTiter-Glo ATP luminescence, 48 h. Potency, µM (highest dose often 46.1 µM), usual class: cytotoxic. actives 1.6% (n = 360,000);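 also: NT is the 2HG producing partner of a matched IDH1 knockdown line; nearly all actives have a fitted effect of over 55% in size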
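A 48-hour cytotoxicity screen used HT-1080-NT cells plated 2 hours before compound delivery. ATP-based CellTiter-Glo luminescence measured viability, normalized to DMSO and no-cell controls.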
Each line names hits and unclear results; the compound was inactive in the other large screens. This is a sample that favours compounds with a hit; in the whole collection about 19% have one here. Calls follow the shape of the dose curve; as a rule, active = well fitted curve in the direction sought with a large enough effect; inconclusive = small, poorly fitted or top-dose-only effect, or another doubt; inactive = no such curve, though single readings can be large; an effect the other way counts as inactive or inconclusive.

COc1ccc(NC(=O)[C@H](C)NC(=O)[C@@H]2Cc3ccccc3CN2C(=O)OC(C)(C)C)cc1	DT40 TDP1 no CPT inconclusive
O=C(NCc1ccco1)c1ccc2c(=O)n(Cc3ccco3)c(SCC(=O)N3CCCC3)nc2c1	TDP1 cell CPT 26µM, DT40 TDP1 no CPT inconclusive
Cc1ccc2c(c1)N(C(=O)NCc1ccccc1)CCO2	none (no result: HT1080 IDH1KD tx, HT1080-NT tox)
CC(=O)/C(C#N)=C1\NC(=O)C(Cc2ccc(C)c(C)c2)S1 (stereo unspecified)	TDP1 cell CPT 0.581µM, DT40 TDP1 no CPT 0.0731µM, HT1080 IDH1KD tx inconclusive, KB-V1 cytotox 5.8µM, KB-3-1 cytotox 14.6µM
COC(=O)[C@]1(C)N[C@H](CN(C)C(=O)c2ccc(C)cc2)[C@@H]2C(=O)N(Cc3ccccc3)C(=O)[C@@H]21	none
O=C(Nc1cccc([N+](=O)[O-])c1)C1COc2ccccc2O1 (stereo unspecified)	DT40 TDP1 no CPT inconclusive
CCOC(=O)Nc1ccc2c(CN3CCN(S(=O)(=O)c4ccccc4)CC3)cc(=O)oc2c1	TDP1 cell CPT 13µM, DT40 TDP1 no CPT inconclusive, KB-V1 cytotox inconclusive
Cc1ccc(NC(=O)C2(NC(=O)c3ccccn3)CCCCC2)cc1Br	TDP1 cell CPT 21µM, DT40 TDP1 no CPT inconclusive
COc1ccc(C2C(=O)N(CCc3ccccc3)CC(=O)N2C2CCCCC2)cc1 (stereo unspecified)	HT1080 IDH1KD tx inconclusive, KB-V1 cytotox 3.7µM
COc1ccc(OC)c(NC(=O)CCc2c(C)nc3c(c(C)nn3C(C)(C)C)c2C)c1	TDP1 cell CPT inconclusive, DT40 TDP1 no CPT 16µM (no result: HT1080 IDH1KD tx, HT1080-NT tox)
Cc1csc(NC(=O)C(Cc2ccccc2)n2cccc2)n1 (stereo unspecified)	TDP1 cell CPT 29.1µM, DT40 TDP1 no CPT inconclusive
Cc1cccc(C)c1OCC(=O)Nc1cccc(S(=O)(=O)N2CCCC2)c1	TDP1 cell CPT inconclusive, DT40 TDP1 no CPT 13µM, KB-V1 cytotox inconclusive
O=C1/C(=C/c2cccnc2)Oc2cc(OS(=O)(=O)c3ccccc3)ccc21	TDP1 cell CPT inconclusive, DT40 TDP1 no CPT 16µM, HT1080 IDH1KD tx inconclusive
CC(=O)c1ccc(S(=O)(=O)N2CCN(C(=O)CCC3CCCC3)CC2)cc1	TDP1 cell CPT inconclusive, DT40 TDP1 no CPT inconclusive, KB-V1 cytotox inconclusive
CCOC(=O)N1CCN(c2nc3ccccn3c(=O)c2C=O)CC1	TDP1 cell CPT 14.6µM, DT40 TDP1 no CPT inconclusive
COc1ccc(CCNC(=O)c2cc(-c3ccccn3)nc3c(Cl)cccc23)cc1OC	DT40 TDP1 no CPT inconclusive, KB-3-1 cytotox inconclusive
CCOC(=O)C1(Cc2cccc(Cl)c2)CCCN(C(=O)c2ccco2)C1 (stereo unspecified)	TDP1 cell CPT inconclusive, DT40 TDP1 no CPT inconclusive
O=c1oc2ccccc2n1CCn1c2ccccc2c2nc3ccccc3nc21	TDP1 cell CPT 16µM, DT40 TDP1 no CPT 5.8µM
CC(C)c1ccc(S(=O)(=O)Nc2cc3c(cc2NCc2ccccc2)n(C)c(=O)n3C)cc1	TDP1 cell CPT inconclusive, DT40 TDP1 no CPT inconclusive, KB-V1 cytotox inconclusive, KB-3-1 cytotox 23µM (no result: HT1080 IDH1KD tx, HT1080-NT tox)
CC1=C(C(=O)Nc2ccccc2C)C(c2sccc2C)n2ncnc2N1 (stereo unspecified)	KB-V1 cytotox inconclusive (no result: HT1080 IDH1KD tx, HT1080-NT tox)
CCN(CC)C(=O)[C@H]1C[C@H](CC(=O)NCCCOC)C(=O)N2CCc3c([nH]c4cc(-c5ccco5)ccc34)[C@]12C	TDP1 cell CPT 14.6µM, DT40 TDP1 no CPT 18.4µM
O=C(CSc1nnc(Nc2ccccc2F)s1)Nc1cccc(S(=O)(=O)N2CCCCC2)c1	TDP1 cell CPT inconclusive, DT40 TDP1 no CPT inconclusive, HT1080 IDH1KD tx inconclusive
O=C(CC1SC2=NCCN2C1=O)Nc1ccc(Br)cc1 (stereo unspecified)	none
CCCN1C(=O)SC(CC(=O)Nc2ccc(Br)cc2)C1=O (stereo unspecified)	TDP1 cell CPT inconclusive, DT40 TDP1 no CPT 13µM
Cc1ccc(C)c(OCC(=O)OCC(=O)Nc2c(C)nn(-c3ccccc3)c2C)c1	none
O=C(CC1Sc2ncnn2C1=O)Nc1ccc(Br)cc1 (stereo unspecified)	TDP1 cell CPT 2.1µM, DT40 TDP1 no CPT 4.6µM
Cc1ccc(-c2nnc(SCC(=O)NCCN3C(=O)CSC3=O)n2C)cc1	none
